Assay results from the supplement of paper PMC10849652.
Targets with a hit are over-represented here; the source holds about 7,900 in all. About 0.6% of all pairs of compound and target were hits. A number with no mark means an inactive call.

How the values were obtained:
Experiment in all cases: log2 fold change, soluble protein after heating vs DMSO (PISA); higher = thermal stabilisation; K562 cells, 10 uM, 30 min; active = over 0.2 and 3.5 SD of the protein, either way, in both replicates (recomputed)
erlotinib = compound: C#Cc1cccc(Nc2ncnc3cc(OCCOC)c(OCCOC)cc23)c1 [erlotinib]
In short: (§1)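 Values are thermal stability changes relative to control samples and are taken from duplicates. They are stated as log2 fold changes. Before quantification by TMTpro 16plex LC-MS/MS with equalised channel sums, K562 cells at 2×10^6 cells/mL were treated with 10 μM compound for 30 min, heated in aliquots for 3 min across 48°C-58°C, pooled, extracted in PBS with 0.5% NP-40 at 4°C, and centrifuged at 21,000xg for 90 min to give the soluble supernatant.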

[1] = compound: C/C(=N\NC(=O)C1=CC(=CC=C1)S(=O)(=O)N2CCOCC2)/C3=C(C=CC(=C3)Cl)O
In short: as §1

[2] = compound: C1=CC(=C(C=C1Cl)C2=NC3=NC=CN=C3C(=N2)NC4=CC=NC=C4)F
In short: as §1

[3] = compound: C1=CC(=CC=C1C2=NC3=C(N2)C=C(C=C3)C(=O)N)OC4=CC=C(C=C4)Cl
In short: as §1

[4] = compound: C1=CC2=C(C=CC(=C2)/C=C\3/C(=O)NC(=NCC4=CC=CS4)S3)N=C1
In short: as §1

[5] = compound: C1=CC2=NC=CN=C2C=C1/C=C/3\C(=O)NC(=O)S3
In short: as §1

[6] = compound: C1=CC=C(C=C1)C2=NC(=C(N2)C3=CC=NC=C3)C4=CC(=C(C=C4)Cl)O
In short: as §1

[7] = compound: C1=CC=C2C(=C1)C3=NNC4=CC=CC(=C43)C2=O
In short: as §1

[8] = compound: C1CCN(C1)C(=O)NC2=CC=CC(=C2)NC3=NC=C(C(=N3)NCCC4=CN=CN4)Br
In short: as §1

[9] = compound: C1CN(CCC1(CC2=CC=C(C=C2)Cl)N)C3=NC=NC4=C3C=CN4
In short: as §1

IRAK-1-4 Inhibitor I = compound: C1COCCN1CCN2C3=CC=CC=C3N=C2NC(=O)C4=CC(=CC=C4)[N+](=O)[O-] [IRAK-1-4 Inhibitor I]
In short: as §1

ibrutinib = compound: C=CC(=O)N1CCC[C@@H](n2nc(-c3ccc(Oc4ccccc4)cc3)c3c(N)ncnc32)C1 [ibrutinib]
In short: as §1

[10] = compound: CC(=O)c1cnc2ccc(-c3cc(Cl)c(O)c(Cl)c3)nc2c1N[C@H]1CC[C@H](CN(C)C)CC1
In short: as §1

ralimetinib = compound: CC(C)(C)Cn1c(N)nc2ccc(-c3[nH]c(C(C)(C)C)nc3-c3ccc(F)cc3)nc21 [ralimetinib]
In short: as §1

[11] = compound: CC(C)(O)CC(=O)NCCn1ccc2ncnc(Nc3ccc(Oc4cccc(C(F)(F)F)c4)c(Cl)c3)c21
In short: as §1

[12] = compound: CC(C)C1=C2N=C(C=C(N2N=C1)NCC3=CC=CC=C3)NCCCCCCN
In short: as §1

[13] = compound: CC(C)C[C@@H](C=O)NC(=O)[C@H](CC(C)C)NC(=O)[C@H](CC(C)C)NC(=O)OCc1ccccc1
In short: as §1

pinometostat = compound: CC(C)N(C[C@H]1O[C@@H](n2cnc3c(N)ncnc32)[C@H](O)[C@@H]1O)[C@H]1C[C@@H](CCc2nc3cc(C(C)(C)C)ccc3[nH]2)C1 [pinometostat]
In short: as §1

[14] = compound: CC1=C(C(CC(=O)N1)C2=CC=C(C=C2)C(F)(F)F)C(=O)NC3=C(C=C4C(=C3)C=NN4)F
In short: as §1

[15] = compound: CC1=C(C2=C(C=C1)C(=O)C3=CC=CC=C3N2CCCN)C
In short: as §1

Chain of UniProt P23434 (P23434 whole entry, looked up): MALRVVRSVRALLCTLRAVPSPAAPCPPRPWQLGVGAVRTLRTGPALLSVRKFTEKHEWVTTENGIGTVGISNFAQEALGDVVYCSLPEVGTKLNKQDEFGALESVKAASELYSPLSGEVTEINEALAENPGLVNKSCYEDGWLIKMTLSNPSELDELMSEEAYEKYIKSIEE
Chain of UniProt Q9NP66 (Q9NP66 whole entry, looked up): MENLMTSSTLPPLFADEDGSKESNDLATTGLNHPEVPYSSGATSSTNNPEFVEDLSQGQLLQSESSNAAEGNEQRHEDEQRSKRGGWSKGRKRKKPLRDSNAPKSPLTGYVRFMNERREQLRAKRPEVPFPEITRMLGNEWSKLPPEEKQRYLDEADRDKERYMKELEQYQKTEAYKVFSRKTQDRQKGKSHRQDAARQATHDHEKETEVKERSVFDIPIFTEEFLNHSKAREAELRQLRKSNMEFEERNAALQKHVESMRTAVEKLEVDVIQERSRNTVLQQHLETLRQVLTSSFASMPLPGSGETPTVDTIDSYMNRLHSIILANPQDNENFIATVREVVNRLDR
Chain of UniProt P31150 (P31150 whole entry, looked up): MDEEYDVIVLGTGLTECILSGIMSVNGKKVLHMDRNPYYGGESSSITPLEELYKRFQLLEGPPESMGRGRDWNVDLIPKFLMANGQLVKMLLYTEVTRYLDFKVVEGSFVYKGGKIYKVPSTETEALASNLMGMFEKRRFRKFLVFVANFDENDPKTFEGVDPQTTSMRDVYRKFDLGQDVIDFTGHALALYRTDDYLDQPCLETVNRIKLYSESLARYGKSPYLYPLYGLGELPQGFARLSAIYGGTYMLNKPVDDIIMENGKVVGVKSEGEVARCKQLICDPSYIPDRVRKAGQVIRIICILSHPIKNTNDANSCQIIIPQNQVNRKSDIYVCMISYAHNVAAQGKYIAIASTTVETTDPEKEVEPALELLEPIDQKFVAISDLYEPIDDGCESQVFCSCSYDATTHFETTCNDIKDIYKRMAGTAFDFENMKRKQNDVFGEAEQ
Chain of UniProt Q9H4G4 (Q9H4G4 whole entry, looked up): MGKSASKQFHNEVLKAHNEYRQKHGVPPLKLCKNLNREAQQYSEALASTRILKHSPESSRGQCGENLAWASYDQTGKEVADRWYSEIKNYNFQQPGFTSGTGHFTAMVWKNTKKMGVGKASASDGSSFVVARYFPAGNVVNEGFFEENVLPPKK
Chain of UniProt Q02790 (Q02790 whole entry, looked up): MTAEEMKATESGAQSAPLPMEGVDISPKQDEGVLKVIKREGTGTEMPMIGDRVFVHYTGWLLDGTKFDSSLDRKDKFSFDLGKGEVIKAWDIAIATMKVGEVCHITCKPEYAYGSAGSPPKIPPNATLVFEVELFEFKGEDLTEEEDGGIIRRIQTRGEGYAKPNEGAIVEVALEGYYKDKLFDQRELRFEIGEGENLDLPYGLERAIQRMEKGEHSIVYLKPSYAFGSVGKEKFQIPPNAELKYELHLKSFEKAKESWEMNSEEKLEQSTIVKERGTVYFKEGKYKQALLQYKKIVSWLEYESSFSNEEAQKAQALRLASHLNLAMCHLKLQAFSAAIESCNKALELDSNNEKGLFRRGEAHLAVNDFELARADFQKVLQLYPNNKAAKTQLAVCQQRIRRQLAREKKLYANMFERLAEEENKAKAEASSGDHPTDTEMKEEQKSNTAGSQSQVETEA
Chain of UniProt Q9BUJ2 (Q9BUJ2 whole entry, looked up): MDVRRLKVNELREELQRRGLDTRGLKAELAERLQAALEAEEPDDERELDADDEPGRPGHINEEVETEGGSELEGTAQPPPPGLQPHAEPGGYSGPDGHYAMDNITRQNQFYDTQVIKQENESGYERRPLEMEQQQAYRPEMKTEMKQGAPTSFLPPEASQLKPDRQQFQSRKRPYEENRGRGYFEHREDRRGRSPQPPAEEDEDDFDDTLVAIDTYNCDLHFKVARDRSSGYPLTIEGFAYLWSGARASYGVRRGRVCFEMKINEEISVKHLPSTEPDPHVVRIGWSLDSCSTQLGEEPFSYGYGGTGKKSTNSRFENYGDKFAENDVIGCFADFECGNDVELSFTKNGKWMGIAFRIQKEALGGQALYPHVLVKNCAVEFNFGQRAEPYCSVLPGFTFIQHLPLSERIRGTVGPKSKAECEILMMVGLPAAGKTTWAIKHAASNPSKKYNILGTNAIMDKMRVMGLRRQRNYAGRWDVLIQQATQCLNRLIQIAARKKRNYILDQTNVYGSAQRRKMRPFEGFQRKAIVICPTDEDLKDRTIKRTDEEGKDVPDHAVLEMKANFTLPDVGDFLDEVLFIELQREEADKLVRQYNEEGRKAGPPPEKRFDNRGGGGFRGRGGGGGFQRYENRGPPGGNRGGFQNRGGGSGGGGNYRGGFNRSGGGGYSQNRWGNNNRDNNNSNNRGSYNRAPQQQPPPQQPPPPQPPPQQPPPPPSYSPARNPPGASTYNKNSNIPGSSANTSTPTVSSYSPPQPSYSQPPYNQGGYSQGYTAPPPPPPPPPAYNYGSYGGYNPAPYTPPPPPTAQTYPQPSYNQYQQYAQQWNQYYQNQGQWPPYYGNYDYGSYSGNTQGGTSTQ
Chain of UniProt P15586 (P15586 whole entry, looked up): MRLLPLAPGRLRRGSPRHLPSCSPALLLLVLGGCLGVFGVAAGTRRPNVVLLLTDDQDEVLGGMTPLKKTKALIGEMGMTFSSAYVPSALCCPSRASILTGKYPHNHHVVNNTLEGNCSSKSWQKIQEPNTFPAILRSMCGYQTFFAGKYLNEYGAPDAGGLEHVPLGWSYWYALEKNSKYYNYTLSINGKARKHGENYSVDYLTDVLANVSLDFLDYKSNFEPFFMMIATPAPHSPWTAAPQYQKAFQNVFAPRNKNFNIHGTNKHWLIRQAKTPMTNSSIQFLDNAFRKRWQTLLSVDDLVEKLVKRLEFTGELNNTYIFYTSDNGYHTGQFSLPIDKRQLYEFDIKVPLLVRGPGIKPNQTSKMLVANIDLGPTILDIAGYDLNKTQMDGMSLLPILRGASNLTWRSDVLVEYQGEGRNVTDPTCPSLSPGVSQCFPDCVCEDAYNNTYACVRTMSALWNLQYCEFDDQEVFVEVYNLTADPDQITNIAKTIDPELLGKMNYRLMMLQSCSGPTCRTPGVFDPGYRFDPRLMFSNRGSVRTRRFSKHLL
Chain of UniProt Q7Z4V5 (Q7Z4V5 whole entry, looked up): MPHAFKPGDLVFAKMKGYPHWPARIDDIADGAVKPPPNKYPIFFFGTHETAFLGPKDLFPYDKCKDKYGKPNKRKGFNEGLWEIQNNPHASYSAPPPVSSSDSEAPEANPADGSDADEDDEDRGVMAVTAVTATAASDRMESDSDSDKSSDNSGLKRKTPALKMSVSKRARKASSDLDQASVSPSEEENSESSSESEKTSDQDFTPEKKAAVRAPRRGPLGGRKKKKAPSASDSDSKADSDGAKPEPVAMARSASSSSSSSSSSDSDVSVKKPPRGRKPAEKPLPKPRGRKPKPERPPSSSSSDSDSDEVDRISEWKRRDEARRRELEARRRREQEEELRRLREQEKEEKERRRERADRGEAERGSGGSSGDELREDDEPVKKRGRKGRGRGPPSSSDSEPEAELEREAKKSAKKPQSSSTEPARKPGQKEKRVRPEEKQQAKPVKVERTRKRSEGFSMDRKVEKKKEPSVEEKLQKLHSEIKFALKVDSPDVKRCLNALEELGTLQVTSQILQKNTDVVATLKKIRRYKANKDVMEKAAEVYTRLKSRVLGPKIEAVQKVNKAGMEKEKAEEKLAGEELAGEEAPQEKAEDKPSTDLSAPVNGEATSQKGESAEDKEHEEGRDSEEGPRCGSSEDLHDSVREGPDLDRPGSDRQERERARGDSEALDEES

| Target | log2 fold change (erlotinib) | log2 fold change [1] | log2 fold change [2] | log2 fold change [3] | log2 fold change [4] | log2 fold change [5] | log2 fold change [6] | log2 fold change [7] | log2 fold change [8] | log2 fold change [9] | log2 fold change (IRAK-1-4 Inhibitor I) | log2 fold change (ibrutinib) | log2 fold change [10] | log2 fold change (ralimetinib) | log2 fold change [11] | log2 fold change [12] | log2 fold change [13] | log2 fold change (pinometostat) | log2 fold change [14] | log2 fold change [15] |
| --- | --- | --- | --- | --- | --- | --- | --- | --- | --- | --- | --- | --- | --- | --- | --- | --- | --- | --- | --- | --- |
| GCSH (UniProt P23434) | -0.072 | -0.023 | 0.253 | 0.061 | -0.036 | 0.067 | -0.038 | -0.007 | -0.017 | -0.025 | 0.027 | -0.002 | 0.011 | -0.026 | -0.031 | -0.025 | -0.049 | -0.021 | 0.029 | 0.03 |
| HMG20A (UniProt Q9NP66) | -0.005 | 0.125 | -0.09 | 0.017 | -0.281 | -0.009 | 0.429 (active) | 0.001 | -0.013 | 0.006 | -0.05 | 0.043 | -0.015 | 0.275 | 0.062 | 0.043 | -0.405 | 0.026 | -0.008 | 0.007 |
| GLIPR2 (UniProt Q9H4G4) | 0.039 | 0.054 | -0.035 | 0.15 | 0.023 | -0.019 | -0.062 | -0.028 | 0.045 | -0.058 | 0.038 | -0.047 | -0.01 | 0.04 | 0.06 | -0.35 (active) | 0.012 | 0.03 |  | 0.061 |
| HIST2H2BF isoform 2 (UniProt Q5QNW6) | 0.013 | -0.161 | -0.433 | 0.046 | 0.048 | 0.223 | -0.057 | -0.083 | 0.191 | -0.373 | -0.165 | 0.148 | -0.054 | 0.162 | 0 | -0.047 | 0.226 | 0.422 | 0.002 | 0.601 |
| HDGFL2 (UniProt Q7Z4V5) | 0.002 | 0.001 | 0.042 | -0.006 | -0.046 | 0.048 | -0.01 | -0.046 | 0.033 | 0.057 | 0.01 | -0.039 | 0.011 | -0.019 | 0.041 | -0.017 | -0.022 | -0.051 | 0.029 | -0.709 (active) |
| GNS (UniProt P15586) | -0.033 | -0.003 | 0.005 | 0.004 | 0.028 | 0.026 | 0.03 | -0.04 | 0.023 | 0.061 | 0.023 | -0.011 | 0.011 | -0.04 | 0.065 | -0.079 | 0.025 | -0.025 | -0.017 | -0.01 |
| FKBP4 (UniProt Q02790) | -0.04 | 0.07 | 0.055 | -0.042 | 0.017 | 0.007 | 0.036 | 0.047 | 0.016 | -0.033 | 0 | -0.005 | -0.006 | -0.016 | -0.036 | -0.094 | 0.002 | -0.032 | -0.019 | 0.013 |
| HNRNPUL1 (UniProt Q9BUJ2) | 0.022 | -0.009 | 0.018 | -0.012 | 0.001 | -0.01 | 0.004 | 0.014 | 0.029 | -0.048 | -0.055 | 0 | -0.072 | 0.005 | 0.027 | 0.007 | 0.035 | 0.01 | 0.014 | -0.096 |
| GDI1 (UniProt P31150) | -0.009 | 0.025 | 0.03 | 0.014 | 0.007 | 0.007 | -0.021 | -0.001 | 0.015 | 0.008 | 0.034 | 0.018 | -0.027 | -0.057 | 0.009 | 0.04 | -0.012 | -0.008 | -0.022 | 0.011 |
